Screens deposited in PubChem BioAssay by National Center for Advancing Translational Sciences (NCATS).
Hits are enriched below; roughly 4.8% of the tested compounds scored in any of these assays.
D3 ag = qHTS of D3 Dopamine Receptor Agonist: qHTS | D3R DiscoveRx beta-arrestin cells, luminescence, 90 min | AID 652048, 2013 | max activation, % | actives 0.58% (n = 410,000) | D(3) dopamine receptor (Homo sapiens), P35462; in the data active = max activation above about 30%
Target sequence (P35462 whole entry, looked up): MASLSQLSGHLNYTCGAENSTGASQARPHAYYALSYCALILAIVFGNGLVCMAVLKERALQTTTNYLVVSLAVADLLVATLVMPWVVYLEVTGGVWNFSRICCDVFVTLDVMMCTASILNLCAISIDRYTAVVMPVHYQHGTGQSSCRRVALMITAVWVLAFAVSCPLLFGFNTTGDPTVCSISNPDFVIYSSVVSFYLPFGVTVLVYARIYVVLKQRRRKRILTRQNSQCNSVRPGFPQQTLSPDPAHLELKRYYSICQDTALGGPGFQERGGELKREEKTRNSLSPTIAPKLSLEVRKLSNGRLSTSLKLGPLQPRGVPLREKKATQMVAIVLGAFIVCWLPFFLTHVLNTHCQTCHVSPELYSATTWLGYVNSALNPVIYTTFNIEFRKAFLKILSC
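Agonist mode: compounds and dopamine controls were applied to plated cells for 90 min at 37 degrees C after an overnight attachment at 1500 cells/well. Luminescent read-out followed 30 - 60 minutes at room temperature with DiscoveRx detection reagent.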
ATXN2 expr inh = Primary qHTS for Inhibitors of ATXN expression; actives 0.72% (n = 360,000); HEK-293 ATXN2-luciferase reporter, luminescence, 24 h; Potency, µM (top dose mostly 57 µM), hits mostly inhibitors; note: nearly all actives have a fitted effect of over 55% in size
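ATXN2-luciferase reporter cells (luciferase flanked by upstream and downstream ATXN2 gene portions) were treated 24 h at 37 °C with compounds at up to 57 uM. SteadyGlo luminescence gave expression; GF-AFC fluorescence gave viability.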
DRD3 antagonist = qHTS of D3 Dopamine Receptor Antagonist: qHTS; D(3) dopamine receptor (Homo sapiens), P35462; D3R cells, DiscoveRx beta-arrestin luminescence, antagonist mode; stronger effect = lower value; max response, negative = inhibition, %; actives 2.5% (n = 360,000); AID 652054, 2013; in the data active = max response below about -50%; inconclusive = no clear call, values can overlap the other calls
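Cells plated overnight at 1500 cells/well, then exposed to library compounds with dopamine controls for 90 minutes at 37 degrees C. DiscoveRx reagent added for 30–60 minutes at room temperature; luminescence read, quantitative HTS format.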
TGFb SMAD3 inh = qHTS for Inhibitors of TGF-b. HepG2 CAGA-GFP TGF-b/SMAD3 reporter, GFP fluorescence, 18 h; TGF-beta stimulated, 500 pg/mL final. Potency, µM (highest dose often 46.1 µM), actives largely listed as inhibitors. actives 1.2% (n = 410,000); note: nearly all actives have a fitted effect of over 65% in size
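Smad-responsive CAGA-GFP expression was quantified in HEPG2 cells exposed to compounds and 500 pg/mL final TGF-beta for 18 h at 37 degrees C; unstimulated wells defined full inhibition.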
ATXN viability = Viability Counterscreen for Primary qHTS for Inhibitors of ATXN expression. S2 cells (HEK-293 line with an ATXN2-luciferase reporter) viability, CellTiter-Fluor protease fluorescence, 24 h. Potency, µM (titrated, usually from 56.7 µM), usual class: cytotoxic. actives 0.49% (n = 400,000). AID 651635, 2014; note: nearly all actives have a fitted effect of over 40% in size
HepG2 viability = qHTS for Inhibitors of TGF-b: Cytotox Counterscreen | HepG2 CAGA-GFP viability, ATP luminescence, 18 h | Potency, µM (top dose mostly 46.1 µM), most hits filed as cytotoxic | actives 0.76% (n = 410,000) | AID 588856, 2011
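CellTiter-Glo luminescence gave cytotoxicity after 18 hours at 37 degrees C. The cells were HepG2 CAGA-GFP in 1% FBS DMEM, stimulated with 500 pg/mL TGF-beta after compound addition. %Activity was normalised to no-cell wells (complete cell-killing) and DMSO (no toxicity), and curves were fitted and classified.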
Numbers stand for hits; i = inactive; ? = inconclusive; nt = no result given. Unless noted, calls come from the whole dose curve; as a rule, active = well fitted curve in the direction sought with a large enough effect; inconclusive = small, poorly fitted or top-dose-only effect, or another doubt; inactive = no such curve, though single readings can be large; an effect the other way counts as inactive or inconclusive.

SMILES	D3 ag	ATXN2 expr inh	DRD3 antagonist	TGFb SMAD3 inh	ATXN viability	HepG2 viability
C=C(CN(C)C)C(=O)c1cc(C)ccc1C	i	11µM	-88	2.5µM	11µM	i
CNC(=S)NC1CC2CCCC(C1)N2Cc1ccco1 (stereo unspecified)	i	i	i	i	i	i
COc1ccc(Cl)cc1NC(=O)c1cccc([N+](=O)[O-])c1O	i	?	i	11.2µM	?	i
O=C(Cn1cc(COc2ccc(Br)cc2[N+](=O)[O-])nn1)c1ccc(O)cc1	i	i	-58.9	i	i	i
COc1ccc(NC(=O)N(C)C[C@@H]2OCc3ccccc3-c3c(n(C)c4ccccc34)C(=O)N([C@H](C)CO)C[C@H]2C)c(OC)c1	i	?	i	i	?	i
O=[N+]([O-])c1cccnc1Sc1ccc(F)cc1	i	i	i	i	i	7.08µM
CCOC(=O)c1c(C)sc(-c2c(-c3ccc4c(c3)OCCO4)[nH]c3c2c(=O)[nH]c(=O)n3C)c1O	i	nt	nt	i	nt	i
COc1ccc(CN2CCC(C(=O)c3cccc(Cl)c3)CC2)cc1	i	i	i	i	i	i
COC(=O)c1cc(-c2ccc(C)cc2)c2c(=O)n(C)c(=O)n(C)c2n1	i	i	nt	i	i	i
CCc1ccc(C(=O)CC2(O)C(=O)N(CCc3ccccc3)c3ccc(Cl)cc32)cc1 (stereo unspecified)	i	?	nt	12.6µM	?	20µM
Cc1cc(C)c(C(N)=O)c(SCC(=O)c2ccc(Cl)cc2)n1	i	i	-60	i	i	i
CC(=O)N1CCc2cc(CNS(=O)(=O)c3ccccc3C(F)(F)F)ccc21	61	nt	nt	i	nt	i
CCc1ccc(-c2cc(C)no2)cc1S(=O)(=O)Nc1cc(C)on1	i	i	-75	i	i	i
O=C1CCC[C@@H]2C[C@@]3(C[C@@H]4CCN1[C@H]24)Nc1cc(Cl)ccc1NC3=NC1CCCCC1	i	i	-78	?	i	i
CCCCc1nc2cc(C(=O)NCc3ccccn3)ccc2o1	i	i	i	i	i	i
Cn1c(CCCNC(=O)c2cccs2)nc2ccccc21	i	i	i	i	i	i
O=C(C[n+]1cccc2cc(Cl)ccc21)c1cccc([N+](=O)[O-])c1	nt	nt	nt	i	nt	i
Cc1cccc(C(=O)N2CCOc3ccc(CN(C)Cc4cc(C5CC5)n[nH]4)cc3C2)n1	nt	nt	nt	nt	i	nt
COc1cc2c(NC3CCN(C)CC3)nc(N3CCCCC3)nc2cc1OCCOCCN1CCCC1	nt	nt	nt	?	nt	i
COCCn1c(-c2ccc(Br)cc2)csc1=Nc1cccnc1	i	i	i	?	i	i
Cc1cnc(=O)[nH]c1SCc1ccc(C(F)(F)F)cc1	31.0	i	i	i	i	i
COc1ccc(OC)c(CNS(=O)(=O)c2cc(-c3onc(C)c3C)ccc2C)c1	i	nt	nt	i	nt	i
CN1c2ccccc2C(C)(C)C12C=Nc1c(ccc3ccccc13)O2 (stereo unspecified)	i	i	i	?	i	i
NC[C@@H]1O[C@@H](O[C@H]2[C@@H](O)[C@H](O[C@@H]3[C@@H](O)[C@@H](N)C[C@H](N)[C@H]3O[C@H]3O[C@H](CN)[C@@H](O)[C@@H](O)[C@H]3N)O[C@H]2CO)[C@H](N)[C@@H](O)[C@@H]1O	nt	i	nt	nt	i	nt
CC(C)(C)c1ccc(Cn2c(=N)n(CC(O)c3ccco3)c3ccccc32)cc1 (stereo unspecified)	i	?	i	16µM	21µM	i
SMILES	D3 ag	ATXN2 expr inh	DRD3 antagonist	TGFb SMAD3 inh	ATXN viability	HepG2 viability
O=C(c1c[nH]c2ccccc12)N1CCN(Cc2ccccc2)CC1	i	i	i	i	i	i
COc1ccc(Nc2nc(-c3cccs3)nc3ccccc23)c(OC)c1	i	i	i	i	i	i
CN(C(=O)c1cccc(NC(=O)Cc2cccc(NC(=O)C3CCN(C(=O)CCc4ccccc4)CC3)c2)c1)C1CC1	40	i	i	i	i	i
C=CCc1ccc(OCC(O)CN2CCC(Cc3ccccc3)CC2)c(OC)c1 (stereo unspecified)	i	i	i	?	?	i
CC(=O)N/C(=C/c1ccccc1)c1ccncc1	nt	nt	nt	i	nt	i
Cc1ccc2c(c1)nnn2C1CCN(CC(=O)N2c3ccccc3CC2C)CC1 (stereo unspecified)	i	?	-70.2	?	i	i
CC(C)Oc1ccc(CNC(=O)C2CCN(C(=O)N3CCOc4ccc(Cl)cc43)CC2)cc1	i	nt	nt	?	nt	i
COc1cccc(Cn2c(NCc3ccc(C)cc3)nc3c2c(=O)n(C)c(=O)n3C)c1	i	i	nt	i	i	i
COc1ccc(C(=O)/C(Br)=C\C(=O)O)cc1	i	nt	nt	nt	nt	nt
O=C(NCCC1=CCCCC1)c1ccc(Cl)c(S(=O)(=O)Nc2ccccc2)c1	i	i	i	12.6µM	i	i
CNC(=O)CSc1nnc(C(C)C)n1C	i	i	i	i	i	i
c1ccc(OCCOCCN2CCc3ccccc3C2)cc1	i	i	-111.1	i	i	i
Cc1ccc(NC(=O)C2(C)CCN2C(=O)c2ccccc2CCc2ccccc2)cc1C (stereo unspecified)	i	i	i	i	i	i
O=C(CN1CCC(n2nnc3cc(F)ccc32)CC1)NCCc1nc2ccccc2[nH]1	i	i	-64.8	i	i	i
CCSC(=O)N1CCN(/[N+]([O-])=N/Oc2ccc([N+](=O)[O-])cc2[N+](=O)[O-])CC1	nt	nt	nt	?	nt	i
Oc1cc2c(cc1C(c1ccc(Br)cc1)N1CCCC1)OCO2 (stereo unspecified)	i	i	i	?	i	14.1µM
O=C(O)C(=O)Nc1ncn[nH]1	i	nt	i	?	?	i
COc1ccc(OCC(=O)N2CCN(c3nnc(-c4ccc(C)cc4)c4ccccc34)CC2)cc1	i	?	i	i	?	i
O=S(=O)(O)CC(S)CS (stereo unspecified)	i	nt	nt	nt	nt	nt
COc1cc(/C=C2\CC/C(=C\c3cc(OC)c(OC)c(OC)c3)C2=O)cc(OC)c1OC	i	i	i	?	i	i
CCOc1ccccc1NC(=O)C(=O)/C=C(\O)c1cc(OC)ccc1OC	i	i	-53	i	i	i
COCCNC(=O)C1(C)CCN(Cc2csc(-c3ccc(Cl)cc3)n2)C1 (stereo unspecified)	i	i	-103.5	i	i	i
COc1ccc(CC(N)c2csc(Nc3cccc(OC)n3)n2)cc1 (stereo unspecified)	i	i	-83	?	?	13µM
O=C(O)c1cccc(-c2noc(-c3ccccc3F)n2)c1	nt	?	nt	nt	i	nt
O=C(CCCN1CCC(C(=O)c2ccc(F)cc2)CC1)c1ccc(F)cc1	i	i	-101	i	i	i
O=C1CN(CCN2CC(=O)NC(=O)C2)CC(=O)N1	nt	nt	nt	i	nt	i
O=C(CSc1nn(-c2ccccc2)c(=S)s1)Nn1cnnc1	i	i	-85	i	i	i
